Records with an inconclusive call do not appear. The source made the active and inactive calls. Rule for the calls: active = hit-call score of the fitted dose curve at least 0.9, where 1 is the maximum; inconclusive = response in the unintended direction; inactive = score below 0.9.
Tests used:
[1] = TOX21_p53_BLA_p2_viability: Viability Assessment in the Tox21 HCT-116 p53 Agonism Beta-lactamase Assay, Phase 2 (AID 2283591);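 note: actives lower the ATP signal meaning cytotoxicity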
Method in brief: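 HCT116 p53-bla cells, 4000/well, dosed after 5 h plating (217-fold dilution of DMSO stocks) and incubated 16 h at 37C. Viability taken as cellular ATP by CellTiter-Glo luminescence after 30 min RT; signal loss marks cytotoxicity.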

[2] = target: Cellular tumor antigen p53 (Homo sapiens) (UniProt P04637); experiment: TOX21_p53_BLA_p2_ratio: Tox21 HCT-116 p53 Agonism Beta-lactamase Assay, Ratio, Phase 2 (AID 2283592)
Sequence of Cellular tumor antigen p53 (Homo sapiens) (P04637 whole entry, looked up): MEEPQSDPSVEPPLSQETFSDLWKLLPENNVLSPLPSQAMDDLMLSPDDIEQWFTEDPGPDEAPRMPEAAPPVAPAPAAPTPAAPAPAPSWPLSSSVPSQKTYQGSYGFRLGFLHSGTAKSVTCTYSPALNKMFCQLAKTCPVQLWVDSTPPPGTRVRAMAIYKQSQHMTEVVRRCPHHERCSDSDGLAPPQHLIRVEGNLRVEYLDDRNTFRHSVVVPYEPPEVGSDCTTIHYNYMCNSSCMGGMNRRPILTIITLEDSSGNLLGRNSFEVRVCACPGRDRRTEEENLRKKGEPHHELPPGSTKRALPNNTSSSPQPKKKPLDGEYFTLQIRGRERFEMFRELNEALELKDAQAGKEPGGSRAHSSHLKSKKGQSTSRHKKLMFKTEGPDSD
Method in brief: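 First, HCT116 reporter cells settle for 5 h at 37C. Next, DMSO compound solutions are pinned in (217-fold dilution) and left 16 h. Finally, CCF4-AM substrate is loaded 2 h at room temperature and the 460/530 nm ratio read.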

[3] = TOX21_p53_BLA_p3_viability: Viability Assessment in the Tox21 HCT-116 p53 Agonism Beta-lactamase Assay, Phase 3 (AID 2283593);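 note: cells exposed to compound for 16 h before reading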
Method in brief: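 HCT116 cells, 4000/well, dosed 5 h after plating by pin transfer (217-fold dilution from DMSO stock) and incubated 16 h at 37C, 5% CO2. Viability read as ATP luminescence with CellTiter-Glo after 30 min at room temperature.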

[4] = target: Cellular tumor antigen p53 (Homo sapiens) (UniProt P04637); experiment: TOX21_p53_BLA_p3_ratio: Tox21 HCT-116 p53 Agonism Beta-lactamase Assay, Ratio, Phase 3 (AID 2283596)
Method in brief: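 Cells were seeded at 4000/well, rested 5 h at 37C, then dosed with DMSO compound solutions (217-fold dilution) for 16 h. CCF4-AM substrate was loaded for 2 h at room temperature, and the 460/530 nm emission ratio was fitted for gain of signal versus DMSO.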

[5] = TOX21_p53_BLA_p4_viability: Viability Assessment in the Tox21 HCT-116 p53 Agonism Beta-lactamase Assay, Phase 4 (AID 2283597);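 note: hits lower the luminescence signal meaning cytotoxicity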
Method in brief: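 4000 HCT116 cells per well; 5 h attachment; compounds from DMSO, 217-fold dilution; 16 h at 37C. Then CCF4-AM, 2 h RT, followed by CellTiter-Glo, 30 min RT, luminescence. Decrease = cytotoxicity.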

[6] = target: Cellular tumor antigen p53 (Homo sapiens) (UniProt P04637); experiment: TOX21_p53_BLA_p5_ratio: Tox21 HCT-116 p53 Agonism Beta-lactamase Assay, Ratio, Phase 5 (AID 2283599)
Method in brief: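 HCT-116 p53-bla cells (4000/well) plated 5 h, dosed with compound (217-fold DMSO dilution) for 16 h at 37 C; CCF4-AM substrate 2 h at room temperature. Activity is the 460/530 nm emission ratio (405 nm excitation), fitted in gain-of-signal direction versus DMSO.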

[7] = TOX21_p53_BLA_p5_viability: Viability Assessment in the Tox21 HCT-116 p53 Agonism Beta-lactamase Assay, Phase 5 (AID 2283600)
Method in brief: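 Decreased CellTiter-Glo luminescence denotes lost viability. Exposure: 16 h at 37C, 5% CO2, with compounds from DMSO stocks diluted 217-fold in wells of 4000 cells.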

[8] = target: Cellular tumor antigen p53 (Homo sapiens) (UniProt P04637); experiment: TOX21_p53_BLA_p4_ratio: Tox21 HCT-116 p53 Agonism Beta-lactamase Assay, Ratio, Phase 4 (AID 2283601)
Method in brief: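 HCT-116 p53 beta-lactamase reporter cells (4000/well) preincubated 5 h, then compound (217-fold dilution of DMSO stock) for 16 h at 37C. CCF4-AM substrate added 2 h at room temperature; 460/530 nm emission ratio fitted upward versus DMSO.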

[9] = Tanguay_ZF_120hpf_MORT_legacy: (Legacy) Oregon State University Tanguay Lab 120 Hour Post-fertilization zebrafish Assay for Mortality (AID 2283633);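 for AC50: fitted as increase in binary mortality versus DMSO negative control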
Method in brief: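 Dechorionated Tropical 5D wild-type zebrafish embryos, one per well from 6 hpf, static exposure in 0.64% DMSO at 28C until 120 hpf. Mortality scored as binary by brightfield microscopy at 24 and 120 hpf.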

[10] = Tanguay_ZF_120hpf_YSE_legacy: (Legacy) Oregon State University Tanguay Lab 120 Hour Post-fertilization zebrafish Assay for Yolk Sac Edema (AID 2283634);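 for AC50: actives raise the incidence of yolk sac edema above the DMSO baseline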
Method in brief: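 Dechorionated Tropical 5D wild-type zebrafish embryos were exposed statically, one per well, from 6 to 120 hpf at 28C in 0.64% DMSO. Yolk sac edema was scored present/absent by brightfield at 120 hpf, and dead embryos were excluded.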

[11] = Tanguay_ZF_120hpf_AXIS_legacy: (Legacy) Oregon State University Tanguay Lab 120 Hour Post-fertilization zebrafish Assay for Body Axis Malformation (AID 2283635);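 for AC50: potency for an increased fraction of larvae scored with body axis malformation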
Method in brief: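 Dechorionated wild-type Tropical 5D zebrafish embryos, one per well, statically exposed from 6 hpf to 120 hpf at 28C in 0.64% DMSO final. Body axis malformation scored present/absent by brightfield microscopy at 120 hpf; dead embryos excluded.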

[12] = Tanguay_ZF_120hpf_EYE_legacy: (Legacy) Oregon State University Tanguay Lab 120 Hour Post-fertilization zebrafish Assay for Eye Malformation (AID 2283636);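 note: binary presence or absence of eye malformation scored by brightfield in 120 hpf larvae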
Method in brief: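 5D wild-type embryos, pronase-dechorionated at 4 hpf; static exposure 6–120 hpf, 28C, dark; DMSO 0.64% final; 5uM trimethyltin chloride positive control. Binary eye-defect scoring at 120 hpf; dead embryos not scored.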

[13] = Tanguay_ZF_120hpf_SNOU_legacy: (Legacy) Oregon State University Tanguay Lab 120 Hour Post-fertilization zebrafish Assay for Snout Malformation (AID 2283637)
Method in brief: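 Binary brightfield scoring of snout malformation at 120 hpf. Dechorionated 5D wild-type embryos, one per well, static exposure from 6 hpf at 28C, sealed and dark; final DMSO 0.64% (vol/vol), DMSO as baseline; 5uM trimethyltin chloride positive control.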

[14] = Tanguay_ZF_120hpf_JAW_legacy: (Legacy) Oregon State University Tanguay Lab 120 Hour Post-fertilization zebrafish Assay for Jaw Malformation (AID 2283638);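 for AC50: active means more embryos with jaw malformation than DMSO controls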
Method in brief: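 Dechorionated Tropical 5D wild-type zebrafish embryos, one per well, exposed statically from 6 hpf to 120 hpf at 28C in 0.64% DMSO. Jaw malformation was scored by brightfield microscopy as present or absent. It was not scored in dead embryos.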

[15] = Tanguay_ZF_120hpf_OTIC_legacy: (Legacy) Oregon State University Tanguay Lab 120 Hour Post-fertilization zebrafish Assay for Otic Vesicle Malformation (AID 2283639)
Method in brief: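 Wild-type zebrafish larvae, whole-embryo exposure from early stage to 120 hpf at 28C. Binary brightfield scoring of otic vesicle morphology, fitted in the positive direction against the DMSO baseline.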

[16] = Tanguay_ZF_120hpf_PE_legacy: (Legacy) Oregon State University Tanguay Lab 120 Hour Post-fertilization zebrafish Assay for Pericardial Edema (AID 2283640);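 for AC50: potency for increased incidence of pericardial edema versus DMSO baseline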
Method in brief: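 Tropical 5D wild-type zebrafish embryos were statically exposed until 120 hpf at 28C, with 0.64% DMSO final. Pericardial edema was scored by brightfield as present or absent; endpoints were not scored in dead embryos.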

[17] = Tanguay_ZF_120hpf_BRAI_legacy: (Legacy) Oregon State University Tanguay Lab 120 Hour Post-fertilization zebrafish Assay for Brain Malformation (AID 2283641)
Method in brief: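 Tropical 5D wild-type zebrafish embryos exposed statically until 120 hpf at 28C, 0.64% DMSO final, sealed and dark. Brain malformation scored present/absent by brightfield at 120 hpf; dead embryos excluded. Trimethyltin chloride 5uM positive control.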

[18] = Tanguay_ZF_120hpf_SOMI_legacy: (Legacy) Oregon State University Tanguay Lab 120 Hour Post-fertilization zebrafish Assay for Somite Malformation (AID 2283647)
Method in brief: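 Dechorionated Tropical 5D wild-type zebrafish embryos, one per well from 6 hpf, statically exposed at 28C to 120 hpf in 0.64% DMSO; somite malformation scored present/absent by brightfield; trimethyltin 5 uM positive control; dead embryos not scored.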

[19] = Tanguay_ZF_120hpf_PFIN_legacy: (Legacy) Oregon State University Tanguay Lab 120 Hour Post-fertilization zebrafish Assay for Pectoral Fin Malformation (AID 2283648);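 note: each larva judged yes or no for fin defect by brightfield with dead larvae skipped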
Method in brief: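 Binary pectoral fin malformation call at 120 hpf by brightfield microscopy; 5D wild-type zebrafish, chorion removed at 4 hpf, one embryo per well from 6 hpf, static exposure at 28C; DMSO (0.64% final) as baseline.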

[20] = ATG_XTT_Cytotoxicity: Cytotoxicity Assessment in the Attagene TRANS-FACTORIAL HepG2 Assay (AID 2283584)
Method in brief: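 HepG2 cells transiently transfected with GAL4-UAS multiple reporter units, dosed 24 h; cytotoxicity read by XTT as loss of signal versus DMSO baseline.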

Measured: AC50

CN(C)C(=O)C1(N2CCCCC2)CCN(CC[C@@]2(c3ccc(Cl)c(Cl)c3)CN(C(=O)c3ccccc3)CCO2)CC1
inactive: [10] | [11] | [12] | [13] | [14] | [15] | [16] | [17] | [18] | [19]
active: [1] 37.8 µM | [2] 70.9 µM | [3] 70.5 µM | [4] 82.3 µM | [5] 34 µM | [6] 82 µM | [7] 74.6 µM | [8] 48.5 µM | [9] 16.4 µM

OC12N=C(c3ccccc3)SC1Cc1cc(Cl)ccc12 (stereo not given)
inactive: [1] | [6] | [9] | [15] | [17] | [19]
active: [2] 71.5 µM | [5] 66.6 µM | [8] 86.6 µM | [10] 47.3 µM | [11] 50 µM | [12] 11.1 µM | [13] 15.1 µM | [14] 45.3 µM | [16] 45.8 µM | [18] 117 µM

O=C(OCCCCCCOC(=O)c1ccccc1)c1ccccc1
inactive: [20] | [5] | [6] | [8] | [9] | [10] | [11] | [14] | [16] | [18]

CCCC(=O)OCCC(C)C
inactive: [2] | [4] | [5] | [6] | [7] | [9] | [10] | [11] | [12] | [13] | [14] | [15] | [16] | [17] | [18] | [19]

O=C(O)c1ccccc1-n1cc(C(=O)O)c(=O)c2cc(Nc3c(F)cc(F)cc3Cl)c(Cl)cc21
inactive: [2] | [8] | [9] | [10] | [12] | [13] | [14] | [15] | [16] | [17] | [18] | [19]

Clc1cc(Cl)c2c(c1)N=C1CCCCCN1C2
active: [10] 21.5 µM | [11] 7.43 µM | [13] 8.56 µM | [16] 24.9 µM
inactive: [1] | [2] | [3] | [4] | [5] | [6] | [8] | [9] | [12] | [14] | [15] | [17] | [18] | [19]

Oc1ccccc1
inactive: [1] | [2] | [3] | [4] | [5] | [6] | [7] | [8] | [9] | [10] | [11] | [12] | [13] | [14] | [15] | [16] | [17] | [18] | [19]
